Where “and” joins values, the source holds several entries; their conditions need not be identical. Identical values can stand only once. About 2,000 (36%) of roughly 5,500 compounds were called active. About 18% were inconclusive and are not listed. Cut-off read from the data, not from the text of the source: active = normalized growth mostly below about 0.91 (no sharp cut-off); inconclusive = no clear call, values can overlap the other calls; inactive = mostly above about 0.92. The list shows a part of the results.
Experiment: chemical genetic growth profiling, strain panel (AID 1159580);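 note: tested at 20 µM; growth read once vehicle control cultures reached saturation at 30 °C; 1 = growth at the plate median or of vehicle wells; lower values mean less growth of the strain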
Details: S. cerevisiae deletion strains, growth OD

Measured: normalized growth

O=C(CCCN1CCC(O)(c2ccc(Cl)cc2)CC1)c1ccc(F)cc1
active: locus YAL013W, strain DEP1, stronger effect = lower value 0.797 | locus YAL021C, strain ccr4, stronger effect = lower value 0.903 | locus YAL026C, strain drs2, stronger effect = lower value 0.0861 | locus YBR009C, strain hhf1, stronger effect = lower value 0.889 | locus YBR021W, strain FUR4, stronger effect = lower value 0.535 | locus YBR231C, strain swc5, stronger effect = lower value 0.815 | locus YBR279W, strain paf1, stronger effect = lower value 0.918 | locus YCL016C, strain dcc1, stronger effect = lower value 0.902 | locus YDL035C, strain GPR1, stronger effect = lower value 0.803 | locus YDL074C, strain BRE1, stronger effect = lower value 0.739 | locus YDL192W, strain arf1, stronger effect = lower value 0.751 | locus YDR069C, strain doa4, stronger effect = lower value 0.837 | locus YDR101C, strain arx1, stronger effect = lower value 0.904 | locus YDR162C, strain NBP2, stronger effect = lower value 0.747 | locus YDR195W, strain ref2 1.46 [resistant] | locus YDR318W, strain mcm21, stronger effect = lower value 0.838 | locus YDR388W, stronger effect = lower value 0.413 | locus YDR392W, strain spt3, stronger effect = lower value 0.281 | locus YDR502C, strain sam2, stronger effect = lower value 0.814 | locus YEL003W, strain gim4, stronger effect = lower value 0.909 | locus YEL061C, strain CIN8, stronger effect = lower value 0.923 | locus YER155C, strain BEM2 (second series), stronger effect = lower value 0.42 | locus YER167W, strain BCK2, stronger effect = lower value 0.839 | locus YFR010W, strain ubp6, stronger effect = lower value 0.867 | locus YGL086W, strain mad1, stronger effect = lower value 0.837 | locus YGL248W, strain PDE1, stronger effect = lower value 0.661 | locus YGL253W, strain hxk2, stronger effect = lower value 0.859 | locus YGR135W, strain pre9, stronger effect = lower value 0.73 | locus YGR229C, strain SMI1, stronger effect = lower value 0.324 | locus YGR252W, strain gcn5, stronger effect = lower value 0.368 | locus YHR013C, strain ard1, stronger effect = lower value 0.807 | locus YHR027C, strain rpn1, stronger effect = lower value 0.899 | locus YHR142W, strain chs7, stronger effect = lower value 0.85 | locus YIL066C, strain RNR3, stronger effect = lower value 0.846 | locus YJL095W, strain BCK1 (second series), stronger effect = lower value 0.899 | locus YJL129C, strain trk1, stronger effect = lower value 0.717 | locus YJL164C, strain tpk1, stronger effect = lower value 0.907 | locus YJL187C, strain SWE1 (second series), stronger effect = lower value 0.792
0.332 (active) and 0.99 (inactive): locus YJL095W, strain BCK1, stronger effect = lower value
inactive: locus YAL030W, strain snc1, stronger effect = lower value 0.991 | locus YAL040C, strain CLN3, stronger effect = lower value 1.02 | locus YBL061C, strain skt5, stronger effect = lower value 0.951 | locus YBR023C, strain chs3, stronger effect = lower value 0.919 | locus YBR171W, strain sec66, stronger effect = lower value 1.03 | locus YBR229C, strain ROT2, stronger effect = lower value 0.981 | locus YCL011C, strain gbp2, stronger effect = lower value 0.948 | locus YCL029C, strain bik1, stronger effect = lower value 0.945 | locus YCL061C, strain MRC1 (second series), stronger effect = lower value 0.979 | locus YCL061C, strain MRC1, stronger effect = lower value 1.01 | locus YCL069W, strain vba3, stronger effect = lower value 0.985 | locus YCR088W, strain abp1, stronger effect = lower value 1.03 | locus YDL005C, strain med2, stronger effect = lower value 1.03 | locus YDL040C, strain nat1, stronger effect = lower value 1.02 | locus YDL101C, strain DUN1, stronger effect = lower value 0.921 | locus YDL185W, strain tfp1, stronger effect = lower value 1.01 | locus YDR001C, strain nth1, stronger effect = lower value 1.04 | locus YDR137W, strain rgp1, stronger effect = lower value 1.04 | locus YDR150W, strain NUM1, stronger effect = lower value 0.949 | locus YDR159W, strain sac3, stronger effect = lower value 1.02 | locus YDR297W, strain sur2, stronger effect = lower value 0.972 | locus YDR334W, strain swr1, stronger effect = lower value 1.04 | locus YDR335W, strain msn5, stronger effect = lower value 0.984 | locus YDR363W, strain ESC2, stronger effect = lower value 0.886 | locus YEL037C, strain rad23, stronger effect = lower value 0.998 | locus YEL061C, strain CIN8 (second series), stronger effect = lower value 1.02 | locus YER002W, strain NOP16, stronger effect = lower value 1.01 | locus YER015W, strain faa2, stronger effect = lower value 0.987 | locus YER016W, strain bim1, stronger effect = lower value 0.943 | locus YER110C, stronger effect = lower value 0.977 | locus YER111C, strain swi4, stronger effect = lower value 1.02 | locus YER155C, strain BEM2, stronger effect = lower value 1.01 | locus YGL078C, strain dbp3, stronger effect = lower value 0.978 | locus YGL167C, strain pmr1, stronger effect = lower value 0.963 | locus YGL173C, strain kem1, stronger effect = lower value 0.951 | locus YGL227W, strain vid30, stronger effect = lower value 1.05 | locus YGL240W, strain doc1, stronger effect = lower value 0.979 | locus YGR078C, strain PAC10, stronger effect = lower value 0.855 and 0.989 | locus YHR079C, strain IRE1 (second series), stronger effect = lower value 0.928 | locus YHR079C, strain IRE1, stronger effect = lower value 0.979 | locus YHR094C, strain hxt1, stronger effect = lower value 1.03 | locus YHR129C, strain ARP1, stronger effect = lower value 0.926 | locus YHR200W, strain rpn10, stronger effect = lower value 0.98 | locus YIL073C, strain SPO22, stronger effect = lower value 1.25 | locus YIL125W, strain kgd1, stronger effect = lower value 1.02 | locus YIR030C, strain dcg1, stronger effect = lower value 0.979 | locus YJL092W, strain hpr5, stronger effect = lower value 0.986 | locus YJL115W, strain asf1, stronger effect = lower value 1.01 | locus YJL134W, strain LCB3, stronger effect = lower value 0.988 | locus YJL154C, strain vps35, stronger effect = lower value 1.03 | locus YJL166W, strain qcr8, stronger effect = lower value 0.912 | locus YJL168C, strain set2, stronger effect = lower value 0.995 | locus YJL187C, strain SWE1, stronger effect = lower value 0.989
0.794 (active) and 0.973 (inactive): locus YHR030C, strain SLT2, stronger effect = lower value
